Screens (PubChem)
An excerpt weighted towards active compounds, which were near 3.2% of everything screened.
ALOX15 inhib: blocks human 15-lipoxygenase activity; hit rate 1.4% among 74,000; P16050; purified 15hLO-1, xylenol orange hydroperoxide absorbance; AID 887; Potency, µM (highest dose often 57.1 µM), for the others: top-dose activity change, negative = inhibition, hits mostly inhibitors; further: on the % scale 0 is the no-effect control and ±100 the full control effect; nearly all actives have a fitted effect of over 55% in size
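Compounds were preincubated 15 min at room temperature with 40 nM purified human enzyme (25 mM Hepes pH 7.5, 0.01% Triton X-100); 50 uM arachidonic acid reacted 6 min. Fe-xylenol orange detection, 30 min, absorbance ratio 573/405 nm.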
Hsp90 Hop PPI: changes Hsp90-Hop TPR2A binding signal, up or down | AlphaScreen TPR2A-His6 binding biotin-Hsp90 C-terminal peptide | Potency, µM (highest dose often 57 µM), without a hit: at the top dose activity change, negative = inhibition | hit rate 0.44% among 71,000; active means well fitted curve in either direction with a large enough effect; inconclusive means small, poorly fitted or top-dose-only effect, or another doubt; further: on the % scale 0 is the no-effect control and ±100 the full control effect
USP2a inh: USP2a (human) protease inhibition | O75604 | USP2a enzymatic assay, qHTS inhibition | Potency, µM (top dose mostly 38.3 µM), without a hit: at the highest dose activity change, negative = inhibition, actives largely listed as inhibitors | hit rate 0.1% among 60,000 | AID 927; further: nearly all actives have a fitted effect of over 60% in size
Target sequence (O75604 whole entry, looked up): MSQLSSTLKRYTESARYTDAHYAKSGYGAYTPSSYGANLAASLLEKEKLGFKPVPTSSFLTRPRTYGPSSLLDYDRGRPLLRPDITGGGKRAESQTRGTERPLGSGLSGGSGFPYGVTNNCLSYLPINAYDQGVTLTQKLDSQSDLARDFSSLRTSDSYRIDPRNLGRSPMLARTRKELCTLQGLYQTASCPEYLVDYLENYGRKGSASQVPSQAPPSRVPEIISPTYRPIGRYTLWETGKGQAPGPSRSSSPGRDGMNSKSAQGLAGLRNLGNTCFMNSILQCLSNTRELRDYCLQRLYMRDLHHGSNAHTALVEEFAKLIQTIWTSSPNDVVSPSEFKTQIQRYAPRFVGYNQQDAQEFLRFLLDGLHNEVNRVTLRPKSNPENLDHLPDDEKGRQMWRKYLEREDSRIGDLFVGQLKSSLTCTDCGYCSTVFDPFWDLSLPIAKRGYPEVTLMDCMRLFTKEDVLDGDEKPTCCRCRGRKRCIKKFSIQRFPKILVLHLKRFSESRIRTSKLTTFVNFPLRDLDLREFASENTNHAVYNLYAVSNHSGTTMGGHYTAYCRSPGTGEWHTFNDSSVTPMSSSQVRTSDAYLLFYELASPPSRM
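Coupled readout: USP2-cleaved Ub-PLA2 (20nM final) turns over NBD C6-HPC (20uM final), Ex 460nm/Em 535nm after 2.5 h, time-zero read flagging artifacts. Enzyme (20nM final, pH 8.0 Tris) given 30 min RT with compound first; NEM defines full inhibition.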
Tau fil binding: tau filament binding. recombinant tau filaments, thioflavin S fluorescence, 15 h; filaments grown with octadecylsulfate alongside compound. hit rate 2% among 71,000. Potency, µM (titrated, usually from 57.1 µM), without a hit: at the highest dose activity change, negative = inhibition. P10636. AID 596;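 further: on the % scale 0 is the no-effect control and ±100 the full control effect; actives lower thioflavin S fluorescence by blocking filaments or displacing dye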
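His-tagged recombinant human tau (exons 2, 3 and 10 included), 1 uM, was induced to fibrillize by 30 uM sodium octadecylsulfate with compound present. After 15 h at 37 C, thioflavine S fluorescence (ex 450, em 510 nm) was read.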
An asterisk follows results filed as active; i = inactive; u = inconclusive; x = no result shown; ! = a repeat was not active; [ ] = dose if it differs, or a comment. Unless noted, the call rests on the fitted dose curve; in most records, active means well fitted curve in the direction sought with a large enough effect; inconclusive means small, poorly fitted or top-dose-only effect, or another doubt; inactive means no such curve, though single readings can be large; an effect the other way counts as inactive or inconclusive. Potency means the concentration at half of the fitted maximal effect.

SMILES	ALOX15 inhib	Hsp90 Hop PPI	USP2a inh	Tau fil binding
CCCCNc1nc(C)nc2c1nc(-c1ccccc1)n2CC1CCN(C)CC1	1.0%	-1.6%	x	2.2%
CN1CCN(Cc2c(O)ccc3occ(C(=O)c4ccccc4)c23)CC1	-3.1%	-2.1%	8.6%	-18.1%
Oc1ccc2[nH]ccc2c1	u	-5.3%	33.4%	20µM*
COc1ccc(OC)c(S(=O)(=O)Nc2ccc(C(N)=O)cc2)c1	3.1%	-2.6%	1.2%	-2.2%
CCCCc1ccc(C2C(C#N)=C(N)SC(N)=C2C#N)s1	0.794µM*	-10.7%[11 µM]	31.8%[7.66 µM]	0.316µM*
COc1ccccc1CCn1c(=O)c(-c2ccc(Cl)cc2)nc2cncnc21	-11.8%	-2.5%	44.6%	12.6µM*
CC(C)(C)C1CCC2(CC1)CCN(CCCN1CCOCC1)CC2	22.4%[11.4 µM]	3.9%[11 µM]	x	9.5%[11.4 µM]
S=C1NCN2CCN(CC2)CNC(=S)C(=S)NCN2CCN(CC2)CNC1=S	15.2%[11.4 µM]	-0.7%[11 µM]	x	1.8%[11.4 µM]
CCCCCCCCCCCCCCCCCCOCC(O)CO (configuration not stated)	3.2%	x	37.4%	x
N#Cc1c(/N=C/c2cccs2)sc2c1CCCCC2	-9.7%	u	-6.3%	12.6µM*
CN(C)c1ncc2nc(-c3ccc(Cl)cc3)c(=O)n(Cc3cccs3)c2n1	-3.2%	u	112.0%	139.7%
COc1ccc(CC(NC(C)=O)C(=O)NC2CCN(c3nc(C)cc(C)c3C#N)CC2)c(OC)c1 (configuration not stated)	25.1µM*	0.6%	25.1%	14.1%
CO[C@H]1COC(=O)[C@@H](C)COC(=O)[C@@H](OCc2ccccc2)/C=C\[C@@H]1C	3.2%[11.4 µM]	x	x	x
O=C(Nc1ccc2c(c1)nc1n2CCN(Cc2ccccc2)C1)c1cccs1	-6.5%	-7.2%	56.0%	-28.0%
Cc1ccc(Cl)cc1N	-2.1%	-1.1%	x	8.2%
Cc1cc(C2C(C#N)=C(N)SC(N)=C2C#N)c(C)s1	-13.9%	-4.0%	-9.9%	176.2%
CC(C)Oc1ccc2c(=O)c3cc(C(=O)O)ccc3oc2c1	-5.4%[25.6 µM]	-5.1%	x	u
COc1ncc2nc(C)c(=O)n(C3CC3)c2n1	0.9%	-6.9%	31.7%	125.9%
COc1ccc(Nc2ncc3nc(-c4cccs4)c(=O)n(Cc4cccc(OC)c4)c3n2)cc1	-6.9%	-1.6%	179.1%	5.1%
O=C1C(=O)N(Cc2ccc(Cl)c(Cl)c2)c2ccccc21	10µM*	-3.2%	x	31.6µM*
O=c1c2ccccc2sn1-c1ccc(S(=O)(=O)N2CCCC2)cc1	0.1µM*	-5.5%	-0.5%	0.7%
CCCCCCCCCCCC1=C(O)C(=O)C=C(O)C1=O	5.01µM*	u	60.2%	3.16µM*
CC(C)C[C@@H](CC(=O)N[C@@H](CCCN)CC(=O)N[C@@H]1CCCC[C@H]1C(=O)N[C@H](CC(=O)N[C@@H](CCC(=O)O)CC(=O)O)Cc1ccccc1)NC(=O)[C@@H]1CCCC[C@H]1N	x	-11.2%	x	-11.7%
Cc1nc(N2CCOCC2)c2nc(-c3ccccc3)n(CC3CCN(C)CC3)c2n1	-14.7%	-3.1%	x	-8.7%
CN1CCC2(CC1)CCN(C(=O)c1cc(C(F)(F)F)cc(C(F)(F)F)c1)CC2	1.6%	4.3%	18.1%	0.4%
SMILES	ALOX15 inhib	Hsp90 Hop PPI	USP2a inh	Tau fil binding
CC(=O)[C@@H]1[C@H]2[C@H](C(=O)[C@H]3OC[C@@H]2O3)[C@H]2C=Cc3ccccc3N21	-14.2%[25.6 µM]	x	x	x
Cc1cc(-c2csc(NC(=O)c3ccc(=O)n(C)n3)n2)c(C)n1CC1CCCO1 (configuration not stated)	u	-8.8%	21.3%	7.94µM*
CCOC(=O)c1c(NC(=O)CN2CCOCC2)sc2c1CCCC2	25.1µM*	u	12.8%	-11.6%
CC1CN(c2nc3ccccn3c(=O)c2/C=C(\C#N)S(=O)(=O)c2ccccc2)CC(C)O1 (configuration not stated)	-11.0%	-18.2%	21.2%	20µM*
COc1ccc(-c2cc(C(F)(F)F)nc(N3CCN(c4ccccc4)CC3)n2)cc1OC	-12.2%	-6.0%	1.2%	7.0%
O=C(c1ccco1)N1CCCC(c2nc(-c3ccc(S(=O)(=O)NCc4ccccc4)cc3)no2)C1 (configuration not stated)	-0.8%	-7.0%	30.7%	52.5%
O=C(O)c1cc(O)c2c(c1)C(=O)c1cccc(O)c1C2=O	12.6µM*!	0.4%	x	421.0%
N=c1sc2ccccc2n1CCS (tested in a mixture with another compound)	-11.3%[11.4 µM]	0.7%[11 µM]	x	-17.9%[11.4 µM]
CCOC(=O)[C@@H](O)Cc1cnc2ccccc2n1	-0.9%[11.4 µM]	-2.4%[11 µM]	x	5.01µM*
CC(C)C[C@@H](CC(=O)N[C@@H](CCC(=O)O)CC(=O)O)NC(=O)[C@@H]1CNCC[C@H]1NC(=O)C[C@H](CCCN)NC(=O)C[C@H](Cc1c[nH]c2ccccc12)NC(=O)[C@@H]1CNCC[C@H]1N	x	-11.4%	x	u
CCN(CC)c1ccc2c(c1)oc(=O)c1c(Cl)cc(=O)oc12	-18.9%	3.8%	18.4%	i
COc1ccc(/C=N/NC(=O)c2cc(-c3ccc(Cl)cc3)n[nH]2)cc1OC	-3.9%	x	x	x
N#CCCn1c(=O)cnc2cnc(Oc3cccc(Cl)c3)nc21	7.9%	-0.2%	22.8%	-1.7%
Cc1cccc2cc(CN(CCCO)C(=O)Nc3cccc(Cl)c3)c(=O)[nH]c12	20µM*	-8.4%	50.4%	8.1%
CC(=O)C(C(C)=O)c1c(Cl)c(O)c(O)c2c(C(=O)c3ccccc3)coc12	2.51µM*	-26.6%	62.5%[46.1 µM]	25.1µM*
COc1ccc(-c2nc3cnc(N4CCNCC4)nc3n(Cc3cccc(OC)c3)c2=O)cc1	-12.2%	u	107.7%	178.3%
Nc1ncnc2c1ncn2[C@@H]1O[C@@H](COP(=O)(O)OP(=O)(O)OP(=O)(O)OP(=O)(O)OC[C@@H]2O[C@@H](n3cnc4c(N)ncnc43)[C@@H](O)[C@H]2O)[C@H](O)[C@@H]1O	-18.7%	-9.5%	-3.5%	-2.9%
O=C(Nc1ccncc1)C1COc2ccccc2O1 (configuration not stated)	8.2%	-0.7%	-7.9%	2.4%
CCOc1ccc(-c2cc(C(=O)NCCCN3CCN(CC)CC3)c3ccccc3n2)cc1	-8.3%	-2.7%	24.2%	9.5%
NCCNCCNCCNCCN	24.3%	5.01µM*	x	92.2%
COc1nc(N2CCCCCC2)nc(N2CCCCCC2)n1	3.7%	-0.3%	-4.8%	-8.0%
Cc1ccc(OCc2occc2C(=O)O)cc1	0.8%	0.1%	-6.1%	5.1%
COc1cc(OC)cc(C(=O)NCCN2CCOCC2)c1	10µM*	-3.7%	x	-4.8%
Cc1ccc(NC(=O)C2CC=CCC2C(=O)N2CCCCC2)cc1 (configuration not stated)	-1.8%	-1.4%	-3.6%	-0.9%
COc1ccccc1CNc1nc(-c2ccccc2OC)nc2ccccc12	u	-10.2%	201.2%	3.98µM*
SMILES	ALOX15 inhib	Hsp90 Hop PPI	USP2a inh	Tau fil binding
CCOC(=O)CNc1ccc2c(c1)OCO2	2µM*	-13.5%	9.5%	55.4%
CS(=O)(=O)N1CCC[C@@]2(CCN(C(=O)Nc3ccccc3)C2)C1	-3.2%	-1.3%	-23.6%	1.3%
COCCN1CCn2c(nc3cc(NC(=O)NC4CCCCC4)ccc32)C1	-22.6%	u	20.8%	25.1µM*
COc1cccc(NC(=O)CNC(C)CCC(C)C)c1 (configuration not stated)	-5.8%	-0.8%	-0.5%	20µM*
NCCC(=O)O	-7.7%[25.6 µM]	-1.8%	x	3.9%
Cc1ccc(N2C(=O)c3oc4ccccc4c(=O)c3C2c2cccc(O)c2)nc1 (configuration not stated)	u	-10.4%	x	25.1µM*
